Measured values as given in PubChem BioAssay AID430 (Sanford-Burnham Center for Chemical Genomics, 2006).
The whole screen tested about 63,000 compounds, of which about 1,100 (1.7%) were called active. This excerpt belongs to a sample that is enriched for actives. Results with a measured potency or affinity are listed apart. Values without a mark were called inactive. Rule as the data show it: active = cytotoxicity above about 50%; inactive = the rest.

assay: cytotoxicity in HPDE-C7 cells, cell-based, fluorescence, HTS (AID 430); details: HPDE-C7 pancreatic duct cells viability, at 10 µM, active compounds read high;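 also: cells exposed to compound for 48 hours before viability readout; 0% = vehicle and 100% = reference cytotoxic drug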

| SMILES | cytotoxicity |
| --- | --- |
| O=C(CCCCn1c(=O)c2ccccc2n(Cc2ccc(F)cc2Cl)c1=O)NCc1ccco1 | 2.9% |
| COc1ccc(CNC(=O)C2CC(c3ccc(OC)cc3)=NO2)cc1 (stereo not drawn) | 17.5% |
| O=C(Nc1nc2ccccc2[nH]1)c1ccc(F)cc1 | -12.8% |
| CCCN(C(=O)Cc1nc(N)n[nH]1)C1(C(=O)Nc2c(C)cccc2C)CCCCC1 | -7.4% |
| Cc1ccc(-c2noc(CCC(=O)NCCCN3CCN(c4cccc(Cl)c4)CC3)n2)cc1 | -6.5% |
| CC(C)c1ccc(Nc2nc(NCc3ccco3)nc(N3CCOCC3)n2)cc1 | 27.5% |
| CCOC(=O)N1CCN(C(=O)C2CCC(C(=O)N3CCN(C(=O)OCC)CC3)CC2)CC1 (stereo not drawn) | -3.2% |
| COc1ccc(N(CC(=O)Nc2cc(C)ccc2OC)S(=O)(=O)c2c(C)noc2C)cc1 | 11.2% |
| CCOC(=O)c1sc2nc(NC(=O)C(C)(C)C)sc2c1C | 1.8% |
| CCOC(=O)N1CCN(C(=O)C2CCCN(S(C)(=O)=O)C2)CC1 (stereo not drawn) | 2.7% |
| CN1CCCN(C(c2ccccc2)c2ccc(Cl)cc2)CC1 (stereo not drawn) | 12.4% |
| CCc1cc(C(=O)Cc2ccc(F)cc2)c(O)cc1O | 54.4% (active) |
| OCc1ccnc2c(O)cccc12 | -13.3% |
| COc1ccc2c(c1)c(C(O)CN1CCC3(CC1)OCCO3)c(C)n2C (stereo not drawn) | 9% |
| Cc1cc(Nc2cc(C)on2)n2ncnc2n1 | 1.6% |
| CCCCn1c(NC(=O)c2ccc(F)cc2)c(C#N)c2nc3ccccc3nc21 | 73.6% (active) |
| O=C(CSc1nnc(-c2cccs2)o1)N1CCOCC1 | -10.3% |
| O=C(Nc1cccc2nsnc12)c1ccc2c(c1)OCCO2 | -5.8% |
| COc1ccc(C)cc1S(=O)(=O)NC1CCCC1 | 8.4% |
| CCOc1ccc(-c2nc(CSCC(=O)N3CCN(C(=O)c4ccco4)CC3)c(C)o2)cc1 | -10.8% |
| COc1ccccc1-c1nnc(NC(=O)c2ccccc2F)o1 | 4.8% |
| COc1ccc(CNc2nc3nc(C)cc(C)n3n2)cc1OC | 2.5% |
| COc1cc(OC)cc(C(=O)Nc2ccccc2N2CCOCC2)c1 | -3.9% |
| CCOC(=O)c1[nH]c(C)c(C(=O)c2cc(F)ccc2F)c1C | 72.2% (active) |
| COC(=O)c1ccccc1NC(=O)Cn1c(-c2nonc2N)nc2ccccc21 | 47% |

| SMILES | cytotoxicity |
| --- | --- |
| COC(=O)c1ccc2c(c1)N(Cc1nc(-c3cccc(Cl)c3)oc1C)C(=O)C1CCCN21 (stereo not drawn) | 40.7% |
| CC(C)Cn1c(N)c(C(=O)NCc2cccs2)c2nc3ccccc3nc21 | 63.9% (active) |
| COc1ccccc1-c1cc(-c2cc(Cl)ccc2O)n[nH]1 | -8% |
| COc1ccc(N2C(=O)CCC(C(=O)c3ccccc3)=C2C)cc1 | -2.2% |
| CCOC(=O)Cc1csc(NC(=O)CCS(=O)(=O)Cc2ccccc2)n1 | 0% |
| O=C1c2ccccc2C(=O)N1CCCc1nc(-c2cccnc2)no1 | 6.9% |
| CC1(C)Cc2cccc(OCC(=O)N3CCN(S(=O)(=O)c4ccccc4)CC3)c2O1 | -2.1% |
| COc1ccc(C(=O)N2CCc3cc(OC)c(OC)cc3C2)cc1OC | 5.8% |
| Cc1csc(SCC(=O)Nc2c(C)n(C)n(-c3ccccc3)c2=O)n1 | 3.8% |
| CCOc1ccc2[nH]c(=O)c(CN(Cc3ccco3)C(=O)c3ccc(Br)cc3)cc2c1 | 22.7% |
| COC(=O)c1c(C)nn(-c2ccccc2)c1N | 4.7% |
| COc1cc(C2Nc3cccc4cccc(c34)N2)ccc1OC(C)=O | 41.1% |
| CCCCOc1ccc(S(=O)(=O)Nc2cc(OC)ccc2OC)cc1 | 31.3% |
| O=C(Nc1ccccc1C(F)(F)F)c1cc(-c2cccc(O)c2)on1 | -6.5% |
| Cc1cccc(C#N)c1NC1=CC(=O)CC(C)(C)C1 | -3.4% |
| Cc1ccc2cc(CN(Cc3ccccc3)Cc3nnnn3C3CCCC3)c(=O)[nH]c2c1 | 53.3% (active) |
| CCOc1ccc(C2=Nn3c(nnc3-c3ccccc3OC)SC2)cc1 | 63.4% (active) |
| Cc1ccc(-c2csc3nnc(SCC(=O)N4CCN(Cc5ccccc5)CC4)n23)cc1 | 4.7% |
| CCc1[nH]nc2c1C(c1ccc(Br)s1)C(C#N)=C(N)O2 (stereo not drawn) | -2.9% |
| N#Cc1c(-c2ccccc2)cc(C2CC2)nc1N | -2.8% |
| COc1ccc(-c2cn3cccnc3n2)cc1NC(=O)C1CCCC1 | -13.7% |
| CCOP(=O)(c1ccc(N(C)C)cc1)C(O)c1cc(OC)c(OC)c(OC)c1 (stereo not drawn) | 5.9% |
| COc1ccc(S(=O)(=O)NCCC(=O)NCc2cccs2)cc1 | -13.7% |
| CN(C)CCN1C(=O)C(O)=C(C(=O)c2ccco2)C1c1ccccc1F (stereo not drawn) | -4.8% |
| Nc1nc(F)nc2c1ncn2[C@@H]1O[C@H](CO)[C@@H](O)[C@@H]1O | 13.2% |

| SMILES | cytotoxicity |
| --- | --- |
| NC1=NC(c2ccc(F)cc2)n2c(nc3ccccc32)N1 (stereo not drawn) | -3.6% |
| CCOC(=O)N1CCC(NC(=O)CC(NS(=O)(=O)c2ccc(Cl)cc2)c2ccco2)CC1 (stereo not drawn) | -6.1% |
| O=S(=O)(NCc1cccs1)c1cccc2cccnc12 | -9.6% |
| CC1(C)Cc2noc(N)c2C(C)(C)N1OC(=O)c1ccccc1 | -5.7% |
| O=C(CSc1nnc(C2CC2)n1Cc1ccccc1)c1ccc(S(=O)(=O)N2CCOCC2)cc1 | -8.3% |
| CCOC(=O)CNS(=O)(=O)CCN1C(=O)c2ccccc2C1=O | -14.2% |
| O=C(CSc1c2c(nc3ccc(Cl)cc13)CCCC2)N1CCN(C(=O)c2ccco2)CC1 | 106% (active) |
| N#Cc1nc(-c2ccc(F)cc2)oc1NCc1ccccc1 | -17.1% |
| O=C(CSc1nnc(-c2ccco2)o1)NC(=O)C1COc2ccccc2O1 (stereo not drawn) | -12.2% |
| O=C(CSC1=NCCS1)Nc1ccccc1F | -3.4% |
| CCOC(=O)C1C2C=CC3(CN(c4cccc(Cl)c4)C(=O)C13)O2 (stereo not drawn) | -0.8% |
| O=C(CSCc1cccc(Br)c1)N1CCOCC1 | -8.7% |
| O=C(NCCCN1CCOCC1)c1c(F)cccc1F | 18.7% |
| O=C(O)C1C2C=CC(C2)C1C(=O)NCc1ccoc1 (stereo not drawn) | -8.3% |
| CC(C)=CC(=O)Nc1ccccc1C(N)=O | 3.7% |
| Cc1ccccc1OCC(O)Cn1c(N2CCN(c3ccccc3)CC2)nc2c1c(=O)[nH]c(=O)n2C (stereo not drawn) | 82.9% (active) |
| Cc1ccc(C)c(N2CCN(C(=O)C3CCCN(S(=O)(=O)c4cnc[nH]4)C3)CC2)c1 (stereo not drawn) | -3.6% |
| N#CCSc1n[nH]c2nc3c(c(=O)n12)C1(CCCC1)Cc1ccccc1-3 | 54.9% (active) |
| CCOCCOC(=O)COc1ccc(N2C(=O)c3ccccc3C2=O)cc1 | -18.5% |
| O=C(c1ccccc1F)N1CCN(c2cccc(C(F)(F)F)c2)CC1 | -5% |
| COc1ccccc1C(=O)Nc1nnc(-c2ccc(Cl)cc2)o1 | -10.4% |
| COc1cccc(OCc2nc3ccccc3[nH]2)c1 | -1.9% |
| CN1CC2(Cc3c1ccc1ccccc31)C(=O)OC(C)(C)OC2=O | 80.9% (active) |
| CC1CN(S(=O)(=O)c2ccc(C(=O)Nc3nnc(-c4ccc5c(c4)CCCC5)o3)cc2)CC(C)O1 (stereo not drawn) | 41.7% |
| Cn1c(N2CCN(c3ccccn3)CC2)nc2c1c(=O)n(Cc1ccc(Cl)cc1)c(=O)n2C | 66.4% (active) |

| SMILES | cytotoxicity |
| --- | --- |
| Cc1cc(=O)[nH]c2ccccc12 | -2.8% |
| COC(=O)CN1CCN(C(=O)c2ccc(F)cc2)c2ccccc2C1 | -14.6% |
| O=C(CN1C(=O)CSc2ccccc21)NCCC1=CCCCC1 | -11% |
| CCOC(=O)Cc1cc(=O)n(-c2nc3ccccc3s2)[nH]1 | 75.9% (active) |
| COCCn1c(N)c(C(=O)NCc2cccs2)c2nc3ccccc3nc21 | -11.2% |
| O=C(NC(C(=O)c1ccccc1)n1ccc(=O)[nH]c1=O)c1ccccc1 (stereo not drawn) | 23.4% |
| Nc1nc(NC(=O)c2ccco2)nn1-c1ccccc1 | 2% |
| Cc1ccc(S(=O)(=O)C(C#N)c2nc3ccccc3nc2N2CC(C)OC(C)C2)cc1C (stereo not drawn) | 50% (active) |
| CCCOC(=O)c1ccc(-c2c(C)noc2-c2ccc(OC)cc2O)o1 | -2.8% |
| COc1cc2oc(=O)c(Br)c(C)c2c(OC)c1OC | -8.6% |
| CCCC(c1nnnn1Cc1ccc(F)cc1)N1CCN(C2CCCCC2)CC1 (stereo not drawn) | 10.8% |
| c1cncc(Nc2nc(-c3ccncc3)cs2)c1 | -3.1% |
| CCOc1cc2[nH]c(=O)n(CCCCC(=O)NC3CCCCCC3)c(=O)c2cc1OCC | 2.3% |
| CCCOC(=O)CSC1=C(C#N)C(c2ccccc2OCC)C(C#N)C(=O)N1 (stereo not drawn) | 5.1% |
| O=C(Nc1ccc(Cl)c(Cl)c1)N1CCSC1c1ccco1 (stereo not drawn) | 62.5% (active) |
| Cc1ccc(-c2nnc(N3CCN(S(C)(=O)=O)CC3)c3ccccc23)cc1 | -1.3% |
| O=C(Nc1scc(-c2ccc(F)cc2)c1C(=O)O)c1ccco1 | -6.9% |
| CCn1c2ccccc2c2cc(NC(=O)N3CCOCC3)ccc21 | 6.2% |
| CCCn1c(=O)c(C(=O)Nc2cnccn2)c(O)c2ccccc21 | -11.9% |
| COc1ccc2c(c1)C1(Nc3ccccc3C(=O)N1c1ccccc1)C(=O)N2 (stereo not drawn) | -14.8% |
| CCOC(=O)c1ccc(NC(=O)CN2CCN(c3ccccc3)CC2)cc1 | 6% |
| CC(OC(=O)c1cccc(NS(C)(=O)=O)c1)C(=O)Nc1ccc(N2CCOCC2)cc1 (stereo not drawn) | -30.2% |
| Cc1c(Br)c(C(F)(F)F)nn1CC(=O)NCC1CCCO1 (stereo not drawn) | -17.2% |
